In all, about 69,000 compounds went through this assay and about 8,600 (12%) showed an effect of 50% or more. What follows is part of a selection rich in strong results, with near analogues and random picks from the rest.

The source of these data is ChEMBL document CHEMBL4513216, “Probing the Open Global Health Chemical Diversity Library for Multistage-Active Starting Points for Next-Generation Antimalarials” (ACS Infect Dis, 2020).

The test deals with Plasmodium berghei. Kind of test: Screen against P. berghei liver stage (PbLuc), transformed with Luciferase, at 10uM. The format is functional, HepG2. As to conditions: tested at 10 uM.
Turning to `Cn1cc(C(=O)NCc2cncc3c2CCN(S(C)(=O)=O)C3)cn1`, the INHIBITION turned out to be 38.5%.

On to `Cc1nc(CNC(=O)c2cc(COc3ccccc3)[nH]n2)n[nH]1`, for which the INHIBITION worked out at 15.7%.

For `Cc1cnn(CCNc2ncnc3c2CCN(CC2CCOC2)CC3)c1` (stereo not drawn), the INHIBITION is 60%.

For `Cc1ccc(C)c(NC(=O)c2n[nH]c(-n3cnnc3)n2)c1`, the INHIBITION is reported as 36.3%.

Turning to `COc1cccc(OC2CN(C(=O)c3c(C)noc3C)C2)c1`, the INHIBITION is -57.7%.

On to `Cc1nc(CN(C)C2CCCN(c3cccnn3)C2)no1` (stereo not drawn), for which the INHIBITION is recorded as -31.9%.

With `OC(c1ccccn1)C1CCN(Cc2cc3n(n2)CCNC3)CC1` (stereo not drawn), the INHIBITION is on record as 61.5%.

On to `Cn1ncc2c1CCCN(C(=O)C1CCC1)C2`, for which the INHIBITION was found to be 10.855%.

`Cc1nc(C)n(CC2CCCN2c2ncnc3sc(C)c(C)c23)n1` (stereo not drawn): the INHIBITION is -11.6%.

For `CC(C)Cc1cc(C(=O)NCc2nnc[nH]2)[nH]n1`, the INHIBITION is listed as -21.3%.

With `Cc1ccc(NC2CCN(C(=O)CCc3ccccc3)CC2)nn1`, the INHIBITION came out at -26.6%.

Consider `NC(=O)C1CCCN1Cc1cccc(NC(=O)c2cc(Cl)cc(Cl)c2)c1` (stereo not drawn), for which the INHIBITION is reported as 68.8%.

For the compound `Cc1cnn(CC(C)NCc2ccncc2)c1` (stereo not drawn), the INHIBITION turned out to be -17.6%.

`CCCn1ccnc1CN1CCCC1c1ccccn1` (stereo not drawn): the INHIBITION was determined as 56.7%.

Turning to `CCOC(=O)CSc1nnc([C@@H](N)C(C)C)o1`, the INHIBITION was 2.49%.

In the case of `CCOC(C)c1noc(CN2CCN(CC3CCCC3)CC2)n1` (stereo not drawn), the INHIBITION is 28%.

Turning to `Cc1cnc(CN(C)C2CCN(Cc3cnc(C)s3)C2)o1` (stereo not drawn), the INHIBITION worked out at 23.1%.

As to `Cc1nc(CN2CCCC2Cn2cncn2)nc2ccccc12` (stereo not drawn), the INHIBITION came to 5.7%.

With `NC(=O)C1(c2cnccn2)CCCN1Cc1ccc(Cl)cc1` (stereo not drawn), the INHIBITION came to -7.79%.

For the compound `O=S(=O)(NCc1ccc(S(=O)(=O)N2CCCC2)s1)c1cc(Cl)ccc1Cl`, the INHIBITION was found to be 3.48%.

Take `COC1C[C@@H]2CN(C(=O)c3ccc(C)s3)C[C@@H]2C1` (stereo partly drawn): the INHIBITION came to -16.55%.

`COC(=O)CNC(=O)c1cc(-c2ccccc2)nc2ncnn12`: the INHIBITION turned out to be 28.2%.

Regarding `COc1ccccc1-c1ccnc2nc(N3CCCCC3)[nH]c(=O)c12`, the INHIBITION is 23.4%.

Turning to `Cc1cc(N(C)C)nc(C2COCCN2Cc2cc(C)on2)n1` (stereo not drawn), the INHIBITION is on record as 44.8%.

With `Cc1cc(NC(=O)C2CN(Cc3ccccc3)CCO2)ccn1` (stereo not drawn), the INHIBITION stood at 96.2%.

As to `C[C@@H]1CN(Cc2c[nH]c(CC3CCCC3)n2)CC[C@]1(C)O`, the INHIBITION is on record as 15%.

Consider `O=C(c1ccc(Cl)s1)N1CCCn2nc(CN3CC[C@H](F)C3)cc2C1`, for which the INHIBITION worked out at 45%.

In the case of `COc1cccc(OCC(=O)NCc2ccc3[nH]c(=O)[nH]c3c2)c1`, the INHIBITION was 12.6%.
